Potency and affinity values are given separately. Records with an inconclusive call do not appear. The source made the active and inactive calls.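 How the source made its calls: active means a valid curve of falling signal whose half-effect concentration is at most ten times the top tested dose; inconclusive means flat curve at 30 to 70% inhibition, or poor fit; inactive means signal rise, flat within 30%, or potency beyond limit.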
The molecules below were run against Scavenger receptor class B member 1 (Mus musculus) (UniProt Q61009) (assay: mouse SR-BI DiI-HDL uptake blockers – ldlA[mSR-BI] cells, fluorescence, cherry pick, dose response (AID 493194;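 further: CHO cells lacking LDL receptor and overexpressing mouse SR-BI; cellular uptake of fluorescently labeled HDL measured as cell fluorescence; 0% = median of neutral control wells and -100% = median of positive control wells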)). Settings: CHO ldlA[mSR-BI] DiI-HDL uptake fluorescence, 3 h; series mostly up to 35 µM; activity change, negative = inhibition: at the top concentration.
Scavenger receptor class B member 1 (Mus musculus), sequence (Q61009 whole entry, looked up): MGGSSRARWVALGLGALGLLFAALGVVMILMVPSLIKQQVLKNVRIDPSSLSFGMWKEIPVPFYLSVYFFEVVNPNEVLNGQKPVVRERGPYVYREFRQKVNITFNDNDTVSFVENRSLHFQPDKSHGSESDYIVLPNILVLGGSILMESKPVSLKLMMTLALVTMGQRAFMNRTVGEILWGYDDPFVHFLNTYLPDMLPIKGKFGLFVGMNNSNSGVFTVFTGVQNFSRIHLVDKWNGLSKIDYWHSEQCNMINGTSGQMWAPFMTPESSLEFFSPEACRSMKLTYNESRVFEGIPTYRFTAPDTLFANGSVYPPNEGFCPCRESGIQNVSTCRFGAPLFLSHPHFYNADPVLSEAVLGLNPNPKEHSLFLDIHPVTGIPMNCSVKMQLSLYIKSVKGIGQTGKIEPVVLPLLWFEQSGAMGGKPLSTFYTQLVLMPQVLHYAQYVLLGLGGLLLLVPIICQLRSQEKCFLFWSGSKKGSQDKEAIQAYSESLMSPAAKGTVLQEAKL

Activity change, negative = inhibition, inactive:
Cc1c(C(=O)Nc2cccc(Cl)c2)c2ccccn2c1CCc1ccncc1 1.1%
CCC(C(=O)NC1CCCC1)N(C(=O)Cn1nnc(-c2ccc(OC)c(OC)c2)n1)c1cccc(O)c1 (configuration not stated) -29.5%
CCCOC1CCCN(C(=O)c2cc(COc3cncc(Cl)c3)on2)C1 (configuration not stated) 27.2%
Cc1cc(C)nc(N2CCC(C(=O)N3CCN(c4cc(Cl)ccc4C)CC3)CC2)n1 -16.4%
CC1Cc2ccccc2N1CC(=O)Nc1ccc(N2CCOCC2)cc1 (configuration not stated) 33.9%
CCCC(=O)N1c2ccc(-c3csc(N)n3)cc2CC1C (configuration not stated) -43.6%
CCn1nc(C)c(CN2CCc3c([nH]c4ccccc34)C2c2ccc(F)c(OC)c2)c1C (configuration not stated) -40.9%
C/C=C/COC(=O)c1[nH]c2c(c1C)C(=O)CC(c1ccco1)C2 (configuration not stated) -25.1%
Cc1cc(C)cc(N2CN=C3SCC(=O)N3C2)c1 -9.5%
O=C(Nc1ccn(Cc2c(F)c(F)c(F)c(F)c2F)n1)c1ccc(COc2ccccc2Cl)cc1 57.4%
COc1ccc(CN2CCN(C(=O)c3ccc(S(=O)(=O)NCc4ccco4)cc3)CC2)cc1F 1.25%
CC(C)C(=O)Nc1sc2c(c1-c1nc3ccccc3[nH]1)CCCC2 -24.5%
N#CCCN(C(=O)COC(=O)CCc1c[nH]c2ccccc12)c1ccc(F)cc1 -3%
Cc1ccc(-c2cc(-c3ccc(C)cc3O)[nH]n2)cc1 -5.14%
COc1ccc(-c2cc(C(F)(F)F)nc(SCCC(=O)N3CCN4CCCC4C3)n2)cc1 (configuration not stated) 0.459%
CCCC(=O)Nc1ccc(Cl)c(NC(=O)c2cccc(OC)c2)c1 -4.6%
CCOC(=O)C1=C(CNCCOc2ccc(OC)cc2)NC(=O)NC1c1ccc2c(c1)OCO2 (configuration not stated) 3.06%

Reference: PubChem BioAssay AID493194 (Broad Institute, 2011)
